Source: PubChem BioAssay (National Center for Advancing Translational Sciences (NCATS))
Sampled rows, rich in hits. Any-hit rate of the full collection: about 9%.
IMPase inh – qHTS Assay for Identifying the Cell-Membrane Permeable IMPase Inhibitors | Inositol monophosphatase 1 (Rattus norvegicus), P97697 | CHO-M1 cells, IP1 accumulation, HTRF TR-FRET ratio | inhibition (IP1 accumulation), % at 46.1 µM | 120,000 tested, under 10 active; active = well fitted curve in the direction sought with a large enough effect in the signal ratio, not every such curve was filed as active; inconclusive = small, poorly fitted or top-dose-only effect, or a change in a side signal; inactive = no such curve, though single readings can be large or run the other way; the % refers to the signal ratio;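 also: cells stimulated with carbachol in lithium chloride buffer; plate controls were DMSO basal wells for no effect and reference inhibitor wells for full effect; higher means more IMPase inhibition seen as more IP1 and lower FRET ratio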
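Carbachol-driven Gq signalling in CHO-M1 cells (2000/well) generates IP1. Compounds that block IMPase raise IP1 and so reduce the FRET signal from Eu-anti-IP1 and d2-IP1 after a 10 min room-temperature lysis.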
HPGD inh – qHTS Assay for Inhibitors of HPGD (15-Hydroxyprostaglandin Dehydrogenase) | purified HPGD, NADH fluorescence kinetic, PGE2 substrate | Potency, µM, for the others: top-dose activity change, negative = inhibition, hits mostly inhibitors | 4.3% of 150,000 active; also: potency is read from the fitted curve at half-maximal effect
Target sequence (P15428 whole entry, looked up): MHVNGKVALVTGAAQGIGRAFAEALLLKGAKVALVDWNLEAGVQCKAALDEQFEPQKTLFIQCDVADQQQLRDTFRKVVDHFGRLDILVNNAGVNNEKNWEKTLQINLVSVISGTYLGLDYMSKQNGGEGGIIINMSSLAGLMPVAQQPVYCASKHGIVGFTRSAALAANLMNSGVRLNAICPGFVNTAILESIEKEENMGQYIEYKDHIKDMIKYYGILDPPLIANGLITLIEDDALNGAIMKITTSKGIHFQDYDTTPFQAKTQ
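20 nM HPGD preincubated 15 min at room temperature with compound in 50 mM Tris-HCl pH 8, 0.01% Tween 20. Started with 1 mM NAD+ and 30 uM prostaglandin E2; NADH fluorescence (360/450 nm) read 5 times over 30-s intervals, last minus first.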
ALDH1A1 block – qHTS Assay for Inhibitors of Aldehyde Dehydrogenase 1 (ALDH1A1); Purified ALDH1A1, NADH fluorescence, propionaldehyde substrate; Potency, µM (doses to about 75.3 µM), inactives show at the top dose activity, negative = inhibition, most hits filed as inhibitors; 7.3% of 220,000 active; AID 1030, 2008;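 also: potency is read from the fitted curve at half-maximal effect; plate controls were no enzyme wells and a reference inhibitor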
Numbers without * were called inactive. Unless noted, calls follow the shape of the dose curve; as a rule, active = well fitted inhibition curve with a large enough effect (not every such curve was filed as active); inconclusive = small, poorly fitted or top-dose-only effect, or another doubt; inactive = no such curve, though single readings can be large or run the other way. Unless noted, % is scaled to controls: 0 for no effect and ±100 for the full control effect.

Results for COc1cccc(C2C(C#N)=C(N)SC(c3ccccc3)C2[N+](=O)[O-])c1 (stereo not drawn) ?
ALDH1A1 block: 5.62µM*

Results for COc1ccc(NC(=O)CSc2c3c(nc4ccccc24)CCC3)c(OC)c1 ?
HPGD inh: -2.5%; ALDH1A1 block: 8.2%

How did O=C(O)c1c(F)c(F)c(F)c(F)c1-c1ccc(Cl)cc1 do in these assays?
IMPase inh: 1.8; HPGD inh: -8.2%; ALDH1A1 block: 2.5%

Results for COc1cc([N+](=O)[O-])ccc1NC(=O)CCCOc1cccc(C)c1C ?
IMPase inh: 5.6; HPGD inh: -16.0%; ALDH1A1 block: 14.1µM*

Results for O=C(CSC(=S)N1CCCC1)c1cc(Br)cc(Br)c1O ?
ALDH1A1 block: 15.8µM*

What do the screens show for `CCCCC/C=C\C/C=C\C/C=C\C/C=C\CCCCCC(=O)NCC(=O)O`?
HPGD inh: -19.2%; ALDH1A1 block: -3.0%

Results for CC(C)N(C(=O)CSc1nnc(NC(=O)c2cccs2)s1)C(C)C ?
IMPase inh: 3.1; HPGD inh: -12.8%; ALDH1A1 block: 8.4%

How did COc1ccc(-n2c(C)cc(C(=O)CN3C(=O)NC4(CCCc5sccc54)C3=O)c2C)cc1 (stereo not drawn) do in these assays?
HPGD inh: -21.7%; ALDH1A1 block: -7.9%

How did Cc1cc(C)nc(N/N=C/C(Cl)=C/c2ccccc2)n1 do in these assays?
IMPase inh: 0.0; HPGD inh: -20.0%; ALDH1A1 block: 11.4%

Results for CC(C(=O)OCC(=O)Nc1cccc(S(=O)(=O)N2CCOCC2)c1)N1C(=O)c2ccccc2C1=O (stereo not drawn) ?
ALDH1A1 block: 25.1µM*

Results for O=S(=O)(Nc1ncccn1)c1ccc(NC(=S)NCCc2ccccc2)cc1 ?
ALDH1A1 block: 5.1%

How did COc1ccc(/C=C2\SC(=O)N=C2N)cc1OC do in these assays?
HPGD inh: -29.5%; ALDH1A1 block: 7.9%

Results for Cc1cccc(-n2nnnc2SCC(=O)c2cc(C)n(CC3CCCO3)c2C)c1 (stereo not drawn) ?
IMPase inh: 16.0; HPGD inh: -9.8%; ALDH1A1 block: 7.94µM*

How did CCOC(=O)C1=C(N)N(c2cc(S(=O)(=O)N3CCOCC3)ccc2Cl)C(=O)C1 do in these assays?
ALDH1A1 block: 14.1µM*

Results for O=C(CSc1nc(C2CCCCC2)n(-c2ccccc2)n1)NCC(F)(F)F ?
IMPase inh: -4.6; HPGD inh: 1.2%; ALDH1A1 block: 0.4%

What do the screens show for `Nc1c(C(=O)NCCc2ccccc2)nnn1Cc1ccc(Br)cc1F`?
ALDH1A1 block: -5.2%

How did O=CN1CCN(S(=O)(=O)c2ccc(Cl)c(C(=O)O)c2)CC1 do in these assays?
ALDH1A1 block: -6.3%

Results for O=C(Nc1ccc(N2CCCC2)cc1)c1ccccc1F ?
IMPase inh: 4.1; HPGD inh: -9.4%; ALDH1A1 block: inconclusive

How did Cc1ccccc1NC(=O)Cn1nnc2c(cnn2-c2ccc(F)cc2)c1=O do in these assays?
IMPase inh: 8.8; HPGD inh: -13.4%; ALDH1A1 block: 2.7%

Results for C/C(=N\NC(=O)COc1ccccc1-c1ccccc1)c1ccccn1 ?
ALDH1A1 block: 2.51µM*

What do the screens show for `CN(C)C(=O)COC(=O)c1cccnc1Nc1ccccc1F`?
IMPase inh: 12.6; HPGD inh: -14.6%; ALDH1A1 block: -10.1%

What do the screens show for `C=CCOc1ccc2ccccc2c1/C=N/O`?
IMPase inh: -0.4; HPGD inh: 2.51µM*; ALDH1A1 block: -1.9%

How did CN(C)N1C(=O)CC(NNC(=O)c2ccncc2)C1=O (stereo not drawn) do in these assays?
HPGD inh: -1.6%; ALDH1A1 block: 3.3%

Results for O=C(c1cc(C(F)(F)F)cc(C(F)(F)F)c1)N1CCC2(CCN(Cc3nccs3)CC2)CC1 ?
HPGD inh: -1.3%; ALDH1A1 block: 14.8%

Results for CC1CCN(C(=S)c2cn(Cc3cccc(F)c3)c3ccccc23)CC1 ?
HPGD inh: -6.4%; ALDH1A1 block: inconclusive

What do the screens show for `CCOc1ccc(Br)cc1C(=O)Nc1ccc(C(=O)NCC(C)C)cc1`?
HPGD inh: 2µM*; ALDH1A1 block: -2.0%

How did CCCCCCCc1cc2c(cn1)=C(OC)C(C)(OC(C)=O)C(=O)C=2Cl (stereo not drawn) do in these assays?
HPGD inh: -5.1%; ALDH1A1 block: -10.9%

What do the screens show for `CC(Oc1ccc(F)cc1)C(O)CCN(C)C` (stereo not drawn)?
ALDH1A1 block: -2.6%

How did Cc1cccn2c(=O)c(C=O)c(N3CCCCCC3)nc12 do in these assays?
IMPase inh: 0.3; HPGD inh: -24.1%; ALDH1A1 block: 11.2µM*

How did Cc1sc2ncnc(OCC(=O)Nc3ccc4c(c3)OCCO4)c2c1C do in these assays?
IMPase inh: -3.2; HPGD inh: -21.9%; ALDH1A1 block: 20µM*
